# In PubChem BioAssay (NCI):
# About 83,000 compounds went through this panel and 20% of them were active in at least one assay; those are over-represented in the sample as a whole.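 Note: values are percent growth. 100 is the growth of untreated cells, values between 100 and 0 indicate rising inhibition; between -100 and 0 indicates cell death.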 A number with no mark means an inactive call. Active and inactive are the calls of the source. How the source made its calls: active means growth percent below 10; inactive means the rest.
# System: MDA-MB-468 breast
# Test: NCI-60 one-dose screen, 48 h (100 = growth as untreated, 0 = no growth, -100 = all killed)
# Conditions: 10 µM unless noted
row,SMILES,growth
1,CCN1CCN(c2ccc(Nc3ncc4ccc5ncn(C(C)C)c5c4n3)nc2)CC1,-41.3% (active)
2,N#Cc1ccc(OC(=O)Nc2ccc(Cl)c(Cl)c2)cc1,42.9%
3,Cc1ccccc1SSc1ccccc1C,68.4%
4,COc1ccc(-c2c(-c3nc4ccc(N5CCOCC5)cc4[nH]3)[nH]c(C)c2C(C)=O)cc1,23.1%
5,CCN1CCN(Cc2ccc(NC(=O)Nc3nc(-c4cc(OC)c(OC)c(OC)c4)cs3)cc2C(F)(F)F)CC1,-0.339% (active)
6,COc1ccc(-n2sc(=O)n(Cc3ccc(COC(=O)C(C)c4ccc(CC(C)C)cc4)cc3)c2=O)cc1 (centres undefined),-46.1% (active)
7,CC(C)=CCc1cc2c(cc1O)C1=C(C(=O)C3=C(C1=O)S(=O)(=O)CCN3)C(C=C(C)C)O2 (centres undefined),-33.5% (active)
8,COC(=O)/C(CCC=C(C)C)=C1\[C@@H](OC(C)=O)C[C@@]2(C)[C@H]1CC(=O)N[C@H]1[C@@]3(C)CCNC(=O)[C@@H](C)[C@@H]3CC[C@@]12C,99.7%
9,COc1ccc([N+](=O)[O-])c(C(=O)O)c1,96.4%
10,CCCCOc1nc2ccc(OC)cc2cc1-c1cc(-c2ccc(Cl)cc2)nc(-c2ccc(Cl)cc2)c1,95.2%
11,COc1cc(-c2nn(C(C)(C)C)cc2-c2ccnc(NCCCNS(=O)(=O)c3ccc(Cl)cc3)n2)ccc1Cl,63.7%
12,CCN(CC)CCNC(=O)n1cc(-c2ccncc2)c(-c2ccc(Cl)c(OC)c2)n1,88.3%
13,Cc1nc(N)nc(SCc2ccccc2)c1Br,69%
14,CCOC(=O)C#Cc1c(C(=O)OCC)nnn1[C@@H]1O[C@H](CO)[C@H]2OC3(CCCCC3)O[C@H]21,-19.7% (active)
15,CCOC(=O)C1=C(C)Nc2nc3ccccc3n2C1c1cccc(Br)c1 (centres undefined),54.2%
16,O=C1OCC2=C1C(c1cccc(F)c1)c1cc3c(cc1N2CCO)OCO3 (centres undefined),8.27% (active)
17,COc1ccc(C2CC(c3cc(Cl)c(C)cc3OC)=NN2c2ccc(S(N)(=O)=O)cc2)cc1OC (centres undefined),94.6%
18,COc1ccc(CC2c3cc(OC)c(OC)cc3CC[N+]2(C)CCC(=O)OCCCCCOC(=O)CC[N+]2(C)CCc3cc(OC)c(OC)cc3C2Cc2ccc(OC)c(OC)c2)cc1OC (centres undefined),88.3%
19,O=C(/C=C/c1cccnc1)/C=C/c1cccnc1,-64.1% (active)
20,COc1cc(OC)c2ccc(=O)oc2c1,103%

row,SMILES,growth
1,CN(C)c1ccc(CNCCO)cc1,105%
2,O=C1c2ccccc2C(=O)c2c(O)c(Cl)cc(O)c21,-15.7% (active)
3,CCCCCCCOc1c(OC)cc(C2CC(=O)Nc3c2c(C)nn3-c2nc3ccccc3[nH]2)cc1OC (centres undefined),-4.43% (active)
4,O=S(=O)(/N=C1C=C/C(=N\S(=O)(=O)c2ccccc2)c2ccccc2\1)c1ccccc1,79.3%
5,O=C(Cc1ccccc1)Cc1ccccc1,99.5%
6,NS(=O)(=O)c1ccc(CN2C(=O)c3cccc4cccc(c34)C2=O)cc1,98.2%
7,CCN(CC)c1ccc(CNc2ccnc3ccccc23)cc1,1.4% (active)
8,Cc1ccc(-c2ccc(/C=C(\C#N)c3nc(-c4ccco4)cs3)o2)cc1,-45.8% (active)
9,O=C(CSc1nc2ccccc2c(=O)n1-c1ccc(Cl)c(Cl)c1)Nc1ccc(S(=O)(=O)Nc2ccc(Cl)nn2)cc1,116%
10,COc1cc(/C=N/NC(=S)NNC(=S)NC2CCCCC2)cc(OC)c1OC,94.2%
11,O=[N+]([O-])c1cc(/C=N/Nc2nc(N/N=C/c3ccc(Cl)c([N+](=O)[O-])c3)nc(N3CCCCC3)n2)ccc1Cl,68.8%
12,COc1ccc2c(c1)OC(N)=C(C#N)C2c1ccc(F)cc1 (centres undefined),7.54% (active)
13,CCN(CC)CC(=O)Nc1c(C)cc(C(=O)NN)cc1C,107%
14,C(CCCC1=NCCO1)CCCC1=NCCO1,95%
15,N/C(=N\OC(=O)c1ccccc1)C(Cc1ccccc1)C(=O)NOC(=O)c1ccccc1 (centres undefined),66.1%
16,CCOC(=O)c1c(-c2ccc(OC)cc2)c(C#N)c2c(C#N)c(N)nn2c1N,13.2%
17,CN(C)c1ccc(/C=N/N=C(N)N)cc1,33%
18,O=C(/C=C\c1cccc([N+](=O)[O-])c1)c1ccccc1,-13.8% (active)
19,COC1=CC(=O)c2ccccc2C1=O,32.7%
